Assay outcomes as filed in PubChem BioAssay.
Compounds with a hit are over-represented: about 3.2% of the library has one in this group of screens.
14-3-3 Bad PPI = disrupts binding of bovine 14-3-3 zeta to phospho-Bad peptide; P63103; TR-FRET 14-3-3zeta/Dy647-pBad peptide displacement, 1 h; inhibition, % at 21.7 µM; 220,000 tested, 0.71% active; AID 781;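 active = inhibition above about 70%, limit read from the data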;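 note: 0% = full 14-3-3 plus peptide FRET controls and 100% = background without 14-3-3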
Mcl-1 Bim block = disrupts Bim peptide binding to human Mcl-1 | Q07820 | inhibition, % at 10 µM | 190,000 tested, 0.1% active | Bead-based flow cytometry, Bim peptide-Mcl-1 binding; in the data active = inhibition above about 40%;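 note: 0% = no compound tracer wells and 100% = peptide blocker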
Mcl1-Bid inh = disrupts binding of human Mcl-1 to Bid peptide. inhibition, % at 21.7 µM. TR-FRET Mcl-1/Bid-Dy647 peptide binding, 1536-well. 220,000 tested, 0.97% active. AID 1021;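 active = compounds that cut the binding signal by more than half at the single screening dose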;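 note: His-tagged Mcl-1 with europium anti-His antibody binding Bid BH3 peptide; 0% = Mcl-1 plus peptide wells and 100% = peptide-only wells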
Mcl1 Noxa PPI = Mcl-1/Noxa interaction inhibition | Q07820 | TR-FRET Mcl-1/Noxa peptide binding, 2 h | inhibition, % at 21.7 µM | 220,000 tested, 1.5% active;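 active = compounds that cut the protein-peptide binding signal by more than 50% relative to plate controls in a single-dose test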;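 note: His-tagged Mcl-1 with rhodamine Noxa BH3 peptide and terbium anti-His antibody; 0% = Mcl-1 plus Noxa peptide wells and 100% = peptide-only wells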
NCF1 inh = inhibitors of human p47phox binding | P14598 | 220,000 tested, 0.53% active | p47phox/p22phox peptide binding, fluorescence polarization, 2 h | inhibition, % at 24.7 µM | AID 1274;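 active = inhibition above about 30%, limit read from the data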;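 note: 0% = p47phox with labelled peptide and 100% = labelled peptide alone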
Target sequence (P14598 whole entry, looked up): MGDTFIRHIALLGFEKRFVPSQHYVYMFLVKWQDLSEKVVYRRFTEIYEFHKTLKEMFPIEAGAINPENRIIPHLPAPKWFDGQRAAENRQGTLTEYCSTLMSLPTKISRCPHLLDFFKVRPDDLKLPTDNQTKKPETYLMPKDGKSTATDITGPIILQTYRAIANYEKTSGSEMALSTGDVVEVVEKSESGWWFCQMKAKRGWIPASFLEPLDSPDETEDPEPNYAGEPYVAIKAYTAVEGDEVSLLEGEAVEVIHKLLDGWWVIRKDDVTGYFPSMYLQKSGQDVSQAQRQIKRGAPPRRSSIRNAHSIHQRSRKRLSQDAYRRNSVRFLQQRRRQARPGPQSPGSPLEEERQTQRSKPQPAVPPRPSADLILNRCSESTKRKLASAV
An asterisk follows results filed as active; . = no result shown; [ ] = dose if it differs, or a comment.

SMILES	14-3-3 Bad PPI	Mcl-1 Bim block	Mcl1-Bid inh	Mcl1 Noxa PPI	NCF1 inh
CC12CCC(C(=O)Nc3ccccc3-n3cccc3)(CC1=O)C2(C)C (centres undefined)	-2	-3	76*	-2	-6
Cc1ccc(C)c(C(=O)OCC(=O)Nc2ccc(N3CCOCC3)cc2)c1	-12	0	-41	-10	-70
O=C1Nc2ccccc2SC(c2ccccc2)C1O (centres undefined)	40	1	63*	104*	-21
O=C1c2ccccc2C(=O)N1c1cccc(-c2csc(Nc3ccc4c(c3)OCO4)n2)c1	9	1	38	62*	-10
O=C(COc1ncnc2cc([N+](=O)[O-])ccc12)NCc1ccc2c(c1)OCO2	0	6	12	60*	1
CN(C)/C=C/C(=O)c1ccc(Cl)cc1Cl	-14	0	-39	1	-2
Cc1ccc2[nH]c(O)c(N=NC(=O)c3ccc(NS(=O)(=O)c4cccs4)cc3)c2c1	8	.	11	71*	-9
O=C(Cc1cccs1)Nc1nc(-c2cccnc2)cs1	-1	.	-63	72*	-48
CCCCc1ccc(-c2nc(-c3ccncc3)no2)cc1	1	2	-5	2	62*
O=c1oc(-c2cccnc2)nc2ccccc12	-6	0	8	4	-2
CCOC(=O)c1c(NC(=O)c2cc(-c3ccc(O)cc3)on2)sc(C(C)=O)c1C	65	-8	-16	84*	-11
CC(NC(=O)CCCn1cc([N+](=O)[O-])cn1)c1ccccc1 (centres undefined)	7	0	-1	14	-1
CN(C)CCNC(=O)/C(=C/c1ccc(-c2ccc(Cl)cc2Cl)o1)NC(=O)c1ccccc1	-22	-3	-1	16	32*
O=c1c(Cl)c(NCc2ccccc2)cnn1C12CC3CC(CC(C3)C1)C2	-36	1	-9	15	-3
Cc1ccc(-n2c(=O)c3cc4c(=O)n(-c5ccc(C)c(C)c5)c(=O)c4c(C(=O)c4ccc(C(=O)O)cc4)c3c2=O)cc1C	36	.	102*	95*	18
CCC(C)(C)NC(=O)c1cc(S(=O)(=O)N2CCCCC2)ccc1N1CCOCC1	-14	-1	-16	8	-8
CC1=Nc2ccc(C)cc2/C1=C/c1c(N)n2c(S(=O)(=O)C(C)C)nsc2nc1=O	-2	-2	17	81*	-37
CCN(C(=O)CN1CCN(C)CC1)c1cccc2ccccc12	55	9	56*	23	2
COc1cc(C2C(C#N)=C(N)Oc3cc(C)oc(=O)c32)cc2c1OCO2 (centres undefined)	27	0	-6	51*	-9
CCOc1ccc(NC(=O)CCC(=O)NNC(=O)Nc2ccc(Cl)cc2)cc1	-10	0	-8	0	-3
CC(C)c1ccc(N2C(=O)CC(NNC(=O)c3cccnc3)C2=O)cc1 (centres undefined)	-5	.	-19	-26	7
Cc1onc(-c2ccccc2)c1C(=O)c1ccccc1	5	.	-5	-2	-3
NC(=O)CSc1nnc(Cc2ccc3c(c2)OCO3)o1	-3	0	-23	-4	3
CC1(C)CC(=O)C(CC(=O)Nc2cc(C(F)(F)F)ccc2Cl)C(=O)C1	-1	-2	-29	-1	-5
C=CCn1cnc2c(nnn2-c2ccc(C)c(C)c2)c1=O	13	-2	-21	-5	0
SMILES	14-3-3 Bad PPI	Mcl-1 Bim block	Mcl1-Bid inh	Mcl1 Noxa PPI	NCF1 inh
CCOc1cccc2cc(-c3nnc(NCc4ccc5c(c4)OCO5)s3)c(=O)oc12	83*[fluorescence artefact?]	-2	-7	44	67*
O=C(Cn1nnc2ccccc21)OCC(=O)c1ccc(F)cc1	3	.	-10	7	-4
CCCCC(=O)N/N=C(/C)C1=C(C)C(C)(C)OC1=O	-11	0	-11	4	-3
COc1cccc(-c2nn(C)c3sc(C(=O)NCc4ccc(C)o4)cc23)c1	12	2	-8	60*	-33
C=CCOC(=O)C1=C(C)NC(C)=C(C(=O)OCC=C)C1c1cn(-c2ccccc2)nc1-c1ccco1	-8	-2	-12	5	-10
Cc1cccnc1NC(=S)Nc1ccc(Br)cc1Cl	-4	-2	-39	6	-12
CCOC(=O)C1CCN(c2ncnc3c2oc2ccccc23)CC1	-6	-2	-6	1	-6
N#CC1=C(S)N(c2ccccc2)C(c2ccc(-c3ccc(Cl)c(Cl)c3)o2)NC1=O (centres undefined)	-10	.	-10	36	-62
CCC1=[N+](C)CCn2c(C)ccc21	77*[fluorescence artefact?]	-3	-18	12	-7
O=C(c1ccccc1)c1cc(Cl)ccc1N1C(=O)C=CC1=O	10	4	51*	32	0
O=C(CN1CCCCC1)Nc1nnc(-c2ccc([N+](=O)[O-])cc2)s1	-1	-2	-22	69*	-10
COc1ccc(OCC(=O)Nc2cccc(NC(=O)c3ccco3)c2)cc1	-9	12	-41	8	0
Cc1ccc(C(=O)NNc2c3ccccc3nc3ccccc23)cc1	55	.	12	81*	-5
CC(=O)c1cc(C#N)c(NCCCN(C)C)nc1C	-5	3	56*	3	-4
CCOC(=O)c1c(C)oc2c1c(C(c1cccnc1)N1CCOCC1)c(O)c1ccccc12 (centres undefined)	17	-5	69*	101*	2
C[C@@H](C(=O)N1CCN(C(=O)OC(C)(C)C)CC1)n1cc(CCCN=C(NC(=O)OC(C)(C)C)NC(=O)OC(C)(C)C)nn1	13	3	6	6	-2
O=C(Nc1cc2cccc([N+](=O)[O-])c2oc1=O)c1cccs1	5	0	-30	62*	-23
CCC(C)NC(=O)CSc1nc2cc3c(cc2c(=O)n1Cc1ccco1)OCO3 (centres undefined)	37	1	54*	-27	30*
COc1ccc(Cl)cc1C(=O)Nc1cccc(-c2ccc3nncn3n2)c1	17	.	7	-15	33*
CCOc1ccc(-n2c(N)c(-c3nc4ccccc4[nH]3)sc2=S)cc1	10	0	-36	14	-13
Cn1cc(Br)c(C(=O)Nc2c(F)c(F)c(F)c(F)c2F)n1	-14	-3	-20	5	-3
Cc1ccc(/C=N/NC(=O)CNC(=O)c2cccc([N+](=O)[O-])c2C)o1	-19	-4	-37	1	7
O=C(CN1CCN(c2ncccn2)CC1)N1CCCC1	25	-3	-18	23	1
Cc1ccc(-c2nc(NCc3ccco3)c3ccccc3n2)cc1	2	0	-18	17	-35
CCC(CC)NC(=O)CCCSc1nc2ccccc2[nH]1	8	-1	-29	35	-1
Cc1ccc2c(c1)C1C=CCC1C(C(=O)O)N2 (centres undefined)	86*[fluorescence artefact?]	9	89*	107*	6
Oc1cc2c(cc1C(c1ccc(Cl)c(Cl)c1)N1CCCC1)OCO2 (centres undefined)	18	-3	94*	92*	11
CCOC(=O)N/N=C(/C)c1cccc(-n2cnnn2)c1	-11	-1	-8	10	3
CNc1nc2ccccc2n1/N=C/c1cccc(OC)c1OC	4	57*	-16	12	-8
COc1ccc(S(=O)(=O)NCc2ccccn2)cc1	-5	-1	-1	-2	3
